Measurements as given in the supplement of paper PMC8728848.
The sample as a whole holds a higher share of the strongest signals than the screen did.

Key:
Test in all cases: glycan array binding signal (z-score within array); higher = stronger binding
Details in all cases: glycan notation: IUPAC condensed, linker removed
[1] = molecular target: GlcNAc(a1-3)Gal(b1-4)GlcNAc
Outline: (§1)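 The binding signal is a Z-score computed within each array and averaged over linkers. Arrays of the same protein sequence at different concentrations or buffers were also averaged together. Data originate from 3228 arrays in the Consortium for Functional Glycomics database, kept only where the protein sequence was available.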

[2] = molecular target: GlcNAc(b1-2)Man(a1-3)[GlcNAc(b1-4)][GlcNAc(b1-2)Man(a1-6)]Man(b1-4)GlcNAc(b1-4)[Fuc(a1-6)]GlcNAc
Outline: as §1

[3] = molecular target: GlcNAc(b1-2)[GlcNAc(b1-6)]Man(a1-6)[GlcNAc(b1-2)Man(a1-3)]Man(b1-4)GlcNAc(b1-4)[Fuc(a1-6)]GlcNAc
Outline: as §1

[4] = molecular target: GlcNAc(b1-3)Gal(b1-4)GlcNAc(b1-3)Gal(b1-4)GlcNAc(b1-2)[GlcNAc(b1-3)Gal(b1-4)GlcNAc(b1-3)Gal(b1-4)GlcNAc(b1-6)]Man(a1-6)[GlcNAc(b1-3)Gal(b1-4)GlcNAc(b1-3)Gal(b1-4)GlcNAc(b1-2)Man(a1-3)]Man(b1-4)GlcNAc(b1-4)[Fuc(a1-6)]GlcNAc
Outline: as §1

[5] = molecular target: GlcNAc(b1-3)Gal(b1-4)GlcNAc(b1-3)Gal(b1-4)GlcNAc(b1-3)Gal(b1-4)GlcNAc(b1-2)Man(a1-3)[GlcNAc(b1-3)Gal(b1-4)GlcNAc(b1-3)Gal(b1-4)GlcNAc(b1-3)Gal(b1-4)GlcNAc(b1-2)Man(a1-6)]Man(b1-4)GlcNAc(b1-4)GlcNAc
Outline: as §1

Kdn(a2-3)Gal(b1-3)GalNAc = molecular target: Kdn(a2-3)Gal(b1-3)GalNAc
Outline: as §1

[6] = molecular target: Man(a1-2)Man(a1-2)Man(a1-3)Man
Outline: as §1

[7] = molecular target: Man(a1-3)[Man(a1-6)]Man(b1-4)GlcNAc(b1-4)[Fuc(a1-6)]GlcNAc
Outline: as §1

[8] = molecular target: Neu5Ac(a2-3)Gal(b1-3)[Neu5Ac(a2-6)]GalNAc
Outline: as §1

[9] = molecular target: Neu5Ac(a2-3)Gal(b1-3)]Neu5Ac(a2-3)Gal(b1-4)]GlcNAc
Outline: as §1

[10] = molecular target: Neu5Ac(a2-3)Gal(b1-4)GlcNAc(b1-2)Man(a1-3)[Neu5Ac(a2-3)Gal(b1-4)GlcNAc(b1-2)Man(a1-6)]Man(b1-4)GlcNAc(b1-4)[Fuc(a1-6)]GlcNAc
Outline: as §1

[11] = molecular target: Neu5Ac(a2-3)Gal(b1-4)GlcNAc(b1-2)[Neu5Ac(a2-3)Gal(b1-4)GlcNAc(b1-4)]Man(a1-3)[GlcNAc(b1-4)][Neu5Ac(a2-3)Gal(b1-4)GlcNAc(b1-2)[Neu5Ac(a2-3)Gal(b1-4)GlcNAc(b1-6)]Man(a1-6)]Man(b1-4)GlcNAc(b1-4)GlcNAc
Outline: as §1

[12] = molecular target: Neu5Ac(a2-3)Gal(b1-4)GlcNAc(b1-2)[Neu5Ac(a2-3)Gal(b1-4)GlcNAc(b1-4)]Man(a1-3)[GlcNAc(b1-4)][Neu5Ac(a2-3)Gal(b1-4)GlcNAc(b1-4)Man(a1-6)]Man(b1-4)GlcNAc(b1-4)GlcNAc
Outline: as §1

[13] = molecular target: Neu5Ac(a2-3)Gal(b1-4)GlcNAc(b1-6)GalNAc
Outline: as §1

[14] = molecular target: Neu5Ac(a2-3)Gal(b1-4)[Fuc(a1-3)]GlcNAc
Outline: as §1

[15] = molecular target: Neu5Ac(a2-3)Gal(b1-4)[Fuc(a1-3)]GlcNAc(b1-3)GalNAc
Outline: as §1

[16] = molecular target: Neu5Ac(a2-3)Gal6S(b1-4)GlcNAc
Outline: as §1

[17] = molecular target: Neu5Ac(a2-6)Gal(b1-4)GlcNAc(b1-2)Man(a1-3)Man(b1-4)GlcNAc(b1-4)GlcNAc
Outline: as §1

[18] = molecular target: Neu5Ac(a2-6)Gal(b1-4)GlcNAc(b1-3)Gal(b1-4)GlcNAc(b1-3)Gal(b1-4)GlcNAc(b1-2)Man(a1-3)[Neu5Ac(a2-6)Gal(b1-4)GlcNAc(b1-3)Gal(b1-4)GlcNAc(b1-3)Gal(b1-4)GlcNAc(b1-2)Man(a1-6)]GalNAc
Outline: as §1

[19] = molecular target: Neu5Ac(a2-6)Gal(b1-4)GlcNAc(b1-6)[Gal(b1-3)]GalNAc
Outline: as §1

[20] = molecular target: Neu5Ac(a2-6)Gal(b1-4)GlcNAc6S
Outline: as §1

[21] = molecular target: Neu5Ac(a2-6)GlcNAc(b1-4)GlcNAc
Outline: as §1

[22] = molecular target: Neu5Ac(a2-8)Neu5Ac(a2-3)Gal(b1-3)GalNAc(b1-4)[Neu5Ac(a2-3)]Gal(b1-4)Glc
Outline: as §1

[23] = molecular target: Neu5Ac(a2-8)Neu5Ac(a2-3)[Gal(b1-3)GalNAc(b1-4)]Gal(b1-4)Glc
Outline: as §1

[24] = molecular target: Neu5Gc(a2-8)Neu5Gc(a2-3)Gal(b1-4)GlcNAc
Outline: as §1

[25] = molecular target: Neu5Gc(a2-8)Neu5Gc(a2-6)Gal(b1-4)GlcNAc
Outline: as §1

B1: Erv41-EDTA (Saccharomyces cerevisiae), Q04651 (protein)
chain: MKFLVNVALVFMVVYISYIYAAAPEHHHHHHDYDIPTTENLYFQGAMGYIDQQYVVDSQVRDTVQINMDIYVNTKCDWLQINVRDQTMDRKLVLEELQLEEMPFFIPYDTKVNDINEIITPELDEILGEAIPAEFREKLDTRSFFDESDPNKAHLPEFNGCHVFGSIPVNRVSGELQITAKSLGYVASRKAPLEELKFNHVINEFSFGDFYPYIDNPLDNTAQFNQDEPLTTYVYYTSVVPTLFKKLGAEVDTNQYSVNDYRYLYKDVAAKGDKMPGIFFKYNFEPLSIVVSDVRL
- glycan array binding signal (z-score) [1]: -0.577
- glycan array binding signal (z-score) [2]: 0.162
- glycan array binding signal (z-score) [3]: 2.54
- glycan array binding signal (z-score) [4]: 1.25
- glycan array binding signal (z-score) [5]: 0.272
- glycan array binding signal (z-score) (Kdn(a2-3)Gal(b1-3)GalNAc): 0.349
- glycan array binding signal (z-score) [6]: -0.638
- glycan array binding signal (z-score) [7]: -0.081
- glycan array binding signal (z-score) [8]: -0.609
- glycan array binding signal (z-score) [9]: -0.585
- glycan array binding signal (z-score) [10]: 2.09
- glycan array binding signal (z-score) [11]: 1.18
- glycan array binding signal (z-score) [12]: -0.72
- glycan array binding signal (z-score) [13]: -0.767
- glycan array binding signal (z-score) [14]: 0.162
- glycan array binding signal (z-score) [15]: 1.5
- glycan array binding signal (z-score) [16]: 0.025
- glycan array binding signal (z-score) [17]: 1.97
- glycan array binding signal (z-score) [18]: 2.65
- glycan array binding signal (z-score) [19]: 0.134
- glycan array binding signal (z-score) [20]: -0.865
- glycan array binding signal (z-score) [21]: 0.004
- glycan array binding signal (z-score) [22]: -0.348
- glycan array binding signal (z-score) [23]: 1.35
- glycan array binding signal (z-score) [24]: 0.393
- glycan array binding signal (z-score) [25]: 1.14
